Screening data (PubChem BioAssay)
Rce1 inhib = inhibitors of yeast Ras-converting enzyme | Q03530 | yeast membranes, quenched prenylated peptide cleavage fluorescence | calls only | 0.27% of 290,000 active | AID 2563;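 active = fall in fluorescence gain of 50% or more versus controls, with final raw signal at or below 3038400; inconclusive = same 50% fall but final raw signal above 3038400; inactive = fall in fluorescence gain under 50%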
Platelet DG rel = modulates dense granule release in human platelets. human platelet-rich plasma, SFLLRN dense granule ATP release, luminescence. inhibition, %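 (compounds screened at 7.5 µM in platelet-rich plasma)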. 0.22% of 300,000 active. AID 1663;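 active = mean replicate score, as percent of positive control, at or above 50; inconclusive = mean below 50 but at least one replicate at or above 50; inactive = mean and every replicate below 50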
ABHD5 PLIN5 PPI = blocks binding of human ABHD5 to perilipin-5; 0.78% of 360,000 active; Q00G26+Q8WTS1; Split G. princeps luciferase complementation, luminescence, 4 h; inhibition, % at 4 µM;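 active = inhibition above the mean inhibition across every tested compound plus 3 SD, cut at about 22% in these data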
Target sequence (Q00G26 whole entry, looked up): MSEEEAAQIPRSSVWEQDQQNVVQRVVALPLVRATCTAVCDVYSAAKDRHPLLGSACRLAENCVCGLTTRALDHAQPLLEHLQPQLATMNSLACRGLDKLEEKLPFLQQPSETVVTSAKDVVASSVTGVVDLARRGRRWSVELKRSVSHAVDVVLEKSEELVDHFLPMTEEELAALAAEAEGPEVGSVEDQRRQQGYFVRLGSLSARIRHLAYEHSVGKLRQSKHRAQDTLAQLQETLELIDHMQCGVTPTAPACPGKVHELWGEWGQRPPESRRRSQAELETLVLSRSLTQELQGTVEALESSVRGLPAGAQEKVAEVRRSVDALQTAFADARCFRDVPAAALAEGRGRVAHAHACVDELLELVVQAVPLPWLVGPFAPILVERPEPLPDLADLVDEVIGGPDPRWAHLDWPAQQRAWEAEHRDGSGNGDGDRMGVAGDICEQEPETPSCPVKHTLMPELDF
Target sequence (Q8WTS1 whole entry, looked up): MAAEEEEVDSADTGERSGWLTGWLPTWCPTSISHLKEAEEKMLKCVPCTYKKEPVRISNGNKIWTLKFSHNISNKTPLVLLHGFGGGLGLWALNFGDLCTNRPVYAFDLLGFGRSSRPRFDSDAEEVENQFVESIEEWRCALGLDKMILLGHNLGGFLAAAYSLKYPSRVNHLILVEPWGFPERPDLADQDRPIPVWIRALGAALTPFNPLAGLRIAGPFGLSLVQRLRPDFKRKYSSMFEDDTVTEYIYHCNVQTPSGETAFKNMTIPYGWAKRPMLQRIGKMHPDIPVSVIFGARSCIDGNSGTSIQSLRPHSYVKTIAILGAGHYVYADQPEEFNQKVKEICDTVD
PfM18AAP inh = PfM18AAP enzyme inhibition; recombinant PfM18AAP, H-Glu-NHMec fluorogenic cleavage; inhibition, % at 7.35 µM; 1.2% of 290,000 active; AID 1822;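 active = inhibition above the campaign mean inhibition over all tested compounds plus 3 SD, cut at about 28% in these data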
Granule exo inh = lytic granule exocytosis inhibition; 0.66% of 360,000 active; inhibition, % at 10 µM; TALL-104 LAMP-1 surface exposure, flow cytometry; cells stimulated with thapsigargin and PMA; AID 651702;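 active = inhibition above about 55%, limit read from the data; inconclusive = no clear call, values can overlap the other calls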
Large screens that a line does not name were inactive. In the library only some 2.6% were active in any assay of this set; here they are far more common.

Cc1ccc(C(=O)/C=C/C(=O)c2ccc(C)cc2)cc1	ABHD5 PLIN5 PPI 23
CN1c2ccccc2-c2nc3ccccc3n2C1c1ccncc1 (configuration not stated)	Rce1 inhib active
CCCOC(=O)c1c(-c2ccc(C)cc2C)csc1NC(=O)C1C2CCC(O2)C1C(=O)O (configuration not stated)	PfM18AAP inh 29.6
O=C1C2C3C=CC(C3)C2C(=O)N1c1ncn[nH]1 (configuration not stated)	none
CS(=O)(=O)Nc1ccccc1C(=O)Nc1cc(Cl)cc(Cl)c1	none
FC(F)(F)c1nnc2sc(-c3ccccn3)nn12	none
Cc1cc(C)n2cnnc2n1	none
COc1cc(/C=C/C(=O)OCC(=O)NCCc2ccccc2)ccc1OC(F)F	none
CCCCN(C)CC(O)Cn1cc(/C=C/C(=O)c2ccc(C)cc2)c2ccccc21 (configuration not stated)	Granule exo inh 70
CN(C)CCCNC(=S)N(CCCN(C)C)Cc1cc2cc3c(cc2[nH]c1=O)OCO3	none
O=c1cc(CSc2ccccc2)[nH]c(=S)[nH]1	none
COc1ccc2c(C)c(Cl)c(=O)oc2c1	none
CCn1nc(C)cc1C(=O)Sc1cccc(Cl)c1	Granule exo inh 68
CCOC(=O)c1cnc[nH]c1=O	ABHD5 PLIN5 PPI 22 (no result: Rce1 inhib, Platelet DG rel, PfM18AAP inh)
CS(=O)(=O)c1ccc(C(=O)OCC(=O)N(CCc2ccccc2)Cc2ccccc2)cc1	Rce1 inhib active (no result: PfM18AAP inh)
O=S1(=O)C=C(SCCN2CCCCC2)c2ccccc21	Granule exo inh 63.1
CC1CC(Nc2cccc(O)c2)=CC(=O)O1 (configuration not stated)	none
Oc1ccc2ccccc2c1CNc1cnc2ccccc2c1	ABHD5 PLIN5 PPI 22
COc1cc(Cl)ccc1OCc1cc(C(=O)N2CCCC(OC)C2)no1 (configuration not stated)	none (no result: Rce1 inhib)
COCC(=O)N1CCCC(C(=O)c2ccc(Oc3ccccc3)cc2)C1 (configuration not stated)	none
Cc1ccc(NC(=O)CSc2nccn2C)cc1S(=O)(=O)N1CCOCC1	none
O=C(O)C1CCN(C(=O)c2cccc3ccccc23)CC1	none
C[C@H](CO)N1C[C@H](C)[C@@H](CN(C)Cc2ccc(Cl)c(Cl)c2)Oc2c(NC(=O)C3CC3)cccc2C1=O	none (no result: Rce1 inhib, Platelet DG rel, PfM18AAP inh)
COc1ccc(Cn2c(N)c(S(=O)(=O)c3cccs3)c3nc4ccccc4nc32)cc1	Rce1 inhib active
O=C(/C=C/c1ccccc1Cl)N1CCCN(C(=O)/C=C/c2ccccc2Cl)CC1	none
CCOC(=O)c1c(NC(=O)CSc2n[nH]c(-c3ccco3)n2)sc(C)c1C	PfM18AAP inh 31
COc1ccc(NC(=O)CCn2cccc2)c(OC)c1	none
CCN1CCN(c2nc(C)nc3c2sc(=S)n3C)CC1	PfM18AAP inh 34 (no result: Rce1 inhib, Platelet DG rel)
COc1ccc2ccccc2c1CN1CCN(C(=O)c2ccccc2)CC1	none (no result: Platelet DG rel)
Cc1cccc(OCc2nnc(SCC(=O)Nc3sc(C)c(C)c3C#N)n2C)c1	none
Cc1nnc(SCC(=O)N2CCCCCC2)n(N)c1=O	none (no result: Platelet DG rel)
O=C(CN1CCN(Cc2ccccc2)CC1)NCC1COc2ccccc2O1 (configuration not stated)	none
CN(C)C(CNc1ccc(C(F)(F)F)cc1[N+](=O)[O-])c1ccccc1 (configuration not stated)	Granule exo inh 74
COCCOc1cc(N)c(Cl)cc1Cl	none
O=C(N/N=C/c1ccccn1)c1c[nH]c2ccccc12	none
O=C(/C=C/Nc1ccc(Oc2ccccc2)cc1)c1ccco1	Platelet DG rel 53
O=S(=O)(c1ccc(F)cc1)N1CCN(C(=S)NCCc2ccccc2)CC1	none
CCOc1ccc(C(=O)CC(C(=O)O)N2CCCCC2)cc1 (configuration not stated)	ABHD5 PLIN5 PPI 85 (no result: Rce1 inhib, Platelet DG rel, PfM18AAP inh)
Cc1c(C)c(C)c2[nH]c(-c3ccc4c(c3)OCO4)nc2c1C	Granule exo inh 61
Cc1cc(N2CCCC2)ccc1NC(=O)CN1C(=O)NC(C)(c2ccccc2)C1=O (configuration not stated)	PfM18AAP inh 30
Cc1cccc(NC(=O)c2sc3nc(N)c(C#N)cc3c2N)c1	PfM18AAP inh 28
Nc1nnnn1/N=C\c1ccc(Cl)c([N+](=O)[O-])c1	none
O=C(NCCCN1CCCC1)Nc1ccc(F)cc1	none
Oc1c(C(c2ccccc2)N2CCN(Cc3ccccc3)CC2)sc2ncnn12 (configuration not stated)	PfM18AAP inh 29
Cc1cccc(/C=N/NC(=O)c2ccc(Br)cc2)c1	Rce1 inhib active
Cn1c(NC(=S)Nc2ccccc2)nc2ccccc21	none
O=C(/C=C/c1ccc2c(c1)OCO2)c1ccc(F)cc1	ABHD5 PLIN5 PPI 22
O=C(CS(=O)(=O)c1ccccc1)c1cc2cc(F)ccc2oc1=O	PfM18AAP inh 28
COCCCn1c(=O)c2sccc2n(Cc2cccc(C)c2)c1=O	none
Nc1ccc(C(=O)OCC(=O)N2c3ccccc3Sc3ccccc32)cc1[N+](=O)[O-]	none (no result: Rce1 inhib, Platelet DG rel)
CC(=O)Nc1nc(C)c(-c2csc(Nc3ccc(O)cc3)n2)s1	PfM18AAP inh 28 (no result: Rce1 inhib, Platelet DG rel)
N#CC1=C(N)Oc2cc(N)ccc2C1c1cccnc1 (configuration not stated)	none
Cc1cc(-c2ccccc2)nc2cc(C(=O)NCc3ccco3)nn12	ABHD5 PLIN5 PPI 23
O=C(c1ccccc1)N1N=C(c2ccccc2)CC1c1ccccc1 (configuration not stated)	none
CCOC(=O)c1cnc(SC2CC(=O)N(c3cccc(OC)c3)C2=O)nc1N (configuration not stated)	PfM18AAP inh 29 (no result: Platelet DG rel)
O=C(COC(=O)Cc1ccsc1)Nc1ccccc1Cl	none (no result: Rce1 inhib, Platelet DG rel, PfM18AAP inh)
COc1ccc(NC(=O)C2CCCN(c3nn4c(=O)cc(C)nc4s3)C2)cc1 (configuration not stated)	Platelet DG rel 103.7
O=C(CSc1nc(-c2ccco2)cc(C(F)(F)F)n1)N1CCN(c2ccc(Cl)cc2)CC1	none
CCCSC1=C(C#N)C(c2cccs2)CC(=O)N1 (configuration not stated)	Granule exo inh 90
Cc1ccc(CN2CCN(C(=O)C3CCCO3)CC2)cc1 (configuration not stated)	none
Cc1ccc(Nc2nc(-c3ccc(F)cc3)cs2)nc1	none
CCOC(=O)CC1C(=O)NCCN1S(=O)(=O)c1ccc(NC(C)=O)cc1 (configuration not stated)	PfM18AAP inh 28
Cc1ccccc1N1C(=O)CC(Nc2ccc3c(c2)OCO3)C1=O (configuration not stated)	PfM18AAP inh 30
O=C(/C=C/c1ccc(O)cc1)c1ccccc1	Platelet DG rel 72
O=C(CC1NCCc2ccccc21)Nc1ccccc1 (configuration not stated)	none
CCc1nnc(NC(=O)CSc2nc3[nH]c(=O)cc(O)c3s2)s1	none (no result: Rce1 inhib, Platelet DG rel, PfM18AAP inh)
